39 compounds from PubChem BioAssay (EPA / NIEHS) can be followed below.

A structure can be active in one record and inactive in another. The source made the active and inactive calls. The calls were made as follows: active = hit-call score of the fitted dose curve at least 0.9, where 1 is the maximum; inactive = score below 0.9.

Read-out in this assay: Vascular cell adhesion molecule 1 (VCAM1), VCAM1 (gene 7412)
Nature of the assay: BSK_hDFCGF_VCAM1: BioMAP Diversity Plus: hDFCGF Assay for Vascular cell adhesion molecule 1 (VCAM1) Biomarker Activity (AID 2283065). The conditions noted are these: primary human foreskin fibroblasts; actives raise or lower the signal. As for the experimental part: BSK_hDFCGF is a cell-based, multiplexed-readout assay that uses foreskin fibroblast, a human skin primary cell, with measurements taken at 24 hours after chemical dosing in a 96-well plate.BSK_hDFCGF_VCAM1 is an assay component measured in the BSK_hDFCGF assay. It measures VCAM-1 antibody related to regulation of gene expression using ELISA technology.Data from the assay component BSK_hDFCGF_VCAM1 was analyzed into 1 assay endpoint. This assay endpoint, BSK_hDFCGF_VCAM1, was analyzed with bidirectional fitting relative to DMSO as the negative control and baseline of activity. Using a type of binding reporter, gain or loss-of-signal activity can be used to understand changes in the signaling as they relate to the gene VCAM1. Furthermore, this assay endpoint can be referred to as a primary readout, because this assay has produced multiple assay endpoints where this one serves a signaling function. To generalize the intended target to other relatable targets, this assay endpoint is annotated to the cell adhesion molecules intended target family, where the subfamily is Immunoglobulin CAM.
The levels of cell surface (or secreted, indicated by the prefix "s") biomarker endpoints were measured by ELISA. Overt cytotoxicity to cells in confluent adherent cultures (all systems other than the BT system) was assessed by measuring total protein levels using sulforhodamine B (SRB) staining in parallel cultures at the time of biomarker measurements, indicated as SRB endpoints. For proliferation assays for adherent cell types, individual cell types are cultured at sub-confluence and relative cell numbers quantified by SRB staining at time points optimized for each system (48 h: 3C and CASM3C systems; 72 h: BT and HDF3CGF systems; 96 h: SAg system). SRB was performed by staining cells with 0.1% SRB after fixation with 10% TCA and reading wells at 560 nm.Viability and proliferation of PBMC (T cells) was quantified by Alamar Blue reduction for the SAg and BT systems. For PBMC viability (referred to as PBMC Cytotoxicity within the assay endpoint names), cells were plated (75,000/well in a 96-well plate) and then chemical samples added for 1 h before addition of activators, SEB and TSST-1 (20 ng/mL final concentration each). Cells were incubated for 90 h. Then, Alamar Blue (20 uL/well) (Invitrogen, Cat DAL1100) was added for 6 h, and the plates were read with a fluorescence microplate reader at 546/580 nm (excitation/emission). For PBMC proliferation, cells were plated and activated as above but incubated for only 16 h prior to addition of Alamar Blue. Plates were read after 6 h.
In the case of `Cc1ccc(OP(=O)(Oc2ccc(C)cc2C)Oc2ccc(C)cc2C)c(C)c1`, the result was inactive.

In the case of `CCC(C)(C#N)N=NC(C)(C#N)CC` (stereo not given), the result was inactive.

With `C#CCOC(=O)/C=C(C)/C=C/CC(C)CCCC(C)C` (stereo not given), the AC50 was 5.7 µM (active).

`CCOC(=O)C(SP(=S)(OC)OC)c1ccccc1` (stereo not given): the AC50 was 20 µM (active).

Regarding `Cc1cc(Cl)ccc1N`, the result was inactive.

On to `Oc1ccc(Cc2ccc(O)cc2)cc1`, for which the result was inactive.

For `CCOP(=O)(OCC)OC(=CCl)c1ccc(Cl)cc1Cl`, the AC50 is 36.8 µM (active).

On to `O=[N+]([O-])c1cccc2ccccc12`, for which the result was inactive.

Turning to `Nc1c(Oc2ccccc2)cc(O)c2c1C(=O)c1ccccc1C2=O`, the AC50 was 15.8 µM (active).

As to `CCCCCCCCCCCCN(C)C`, the outcome was inactive.

In the case of `Cc1cc(Cl)ccc1OC(C)C(=O)O` (stereo not given), the outcome was inactive.

Regarding `O=C1C=CC(=O)c2ccccc21`, the AC50 was 1.2 µM (active).

As to `Oc1cc(Cl)c(Cl)cc1Cl`, the AC50 was 7.54 µM (active).

Consider `CCOC(=O)CCN(SN(C)C(=O)Oc1cccc2c1OC(C)(C)C2)C(C)C`, for which the AC50 is 29.7 µM (active).

As for `CCCCOC(=O)COC(=O)c1ccccc1C(=O)OCCCC`, the result was inactive and the AC50 is 26.6 µM (active).

For the compound `O=S(=O)(C(Cl)(Cl)Cl)C(Cl)(Cl)Cl`, the AC50 is 2.02 µM (active).

For `c1ccc2sc(SNC3CCCCC3)nc2c1`, the result was inactive.

Consider `C=CC(Cl)CCl` (stereo not given), for which the outcome was inactive.

For the compound `Cc1c([N+](=O)[O-])c(C)c([N+](=O)[O-])c(C(C)(C)C)c1[N+](=O)[O-]`, the result was inactive.

As for `N#CCCC(Br)(C#N)CBr` (stereo not given), the AC50 is 3.74 µM (active).

For `CC(C)=CC1C(C(=O)OCc2cccc(Oc3ccccc3)c2)C1(C)C` (stereo not given), the AC50 was 12.4 µM (active).

For `CCOP(=O)(OCC)SCCSCC`, the result was inactive.

Turning to `CCCCN(CCCC)C(=S)[S-].CCCCN(CCCC)C(=S)[S-].[Ni+2]`, the outcome was inactive.

With `OCCCCO`, the outcome was inactive.

`CCOC(=O)CC(=O)CCl`: the AC50 was 20 µM (active).

For the compound `NC(=O)CCl`, the result was inactive.

Regarding `CC(C)N(C(=O)CCl)c1ccccc1`, the AC50 was 1.43 µM (active).

Turning to `CN(C)C(=S)S`, the AC50 is 11.2 µM (active).

For `Cc1ccc2nc3sc(=O)sc3nc2c1`, the AC50 is 5 µM (active).

Consider `O=C(O)C1(c2ccc3c(c2)OC[C@H](Cc2ccc(-c4ccccc4)cc2)[C@H]3O)CCCC1`, for which the AC50 is 5.32 µM (active).

Consider `C[C@]12CC[C@@H](O)C[C@@H]1CC[C@@H]1[C@@H]2CC[C@]2(C)C(=O)CC[C@@H]12`, for which the outcome was inactive.

`Clc1cccc(Cl)c1Cl`: the outcome was inactive.

Take `CC(C)(COCC1CO1)COCC1CO1` (stereo not given): the result was inactive.

As for `Cc1cc(C(C)(C)c2ccc(O)c(C)c2)ccc1O`, the outcome was inactive.

With `N#Cc1cccnc1`, the result was inactive.

As for `O=c1oc2ccccc2c(O)c1C(CC(O)c1ccc(-c2ccc(Br)cc2)cc1)c1ccccc1` (stereo not given), the AC50 was 5.3 µM (active).

With `CC(C)(C)c1ccccc1O`, the outcome was inactive.

Turning to `Nc1ccc(N)cc1`, the outcome was inactive.

For `Cc1ccccc1OP(=O)(Oc1ccccc1C)Oc1ccccc1C`, the AC50 was 6.18 µM (active).

As usually defined, the AC50 is the midpoint of the concentration-response curve, whichever way the signal moves.
